{
  "source": "patent US20130022590",
  "about": "“Compositions Comprising Zinc Finger Domains and Uses Therefor” (published 2013)",
  "data": [
    {"target": "T1, ZRANB2-F2 (Homo sapiens, UniProt O95218 O95218:65-95)", "T1 chain": "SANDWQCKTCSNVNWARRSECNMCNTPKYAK", "experiment": "FP; about 4-fold to 8-fold stated in p392", "conditions": "tags: GST fusion (FA); label: 5'-fluorescein; ssRNA", "procedure": "Fluorescence Anisotropy titrations e.g., as shown in FIGS. 1D-F, 8 and 35, were carried out using standard protocols. In brief, 5′-Fluorescein-labeled RNA oligonucleotides were quantified by A₂₆₀, correcting for fluorescein absorbance by using A₄₉₃. For single-site experiments, the sequence […] (SEQ ID NO: 28), or single base mutants thereof, was used. For double-site experiments, two AGGUAA sites were separated by different length sequences as indicated, and the total oligonucleotide lengths were kept constant by the symmetrical addition of adenines to each end. […] Protein was titrated into this starting solution and anisotropy values measured on a Cary Eclipse fluorescence spectrophotometer fitted with manual polarizer and long-pass filters set to 475 and 515 nm for excitation and emission, respectively. […] Association constants were determined by nonlinear least squares regression analysis using a 1:1 binding model.\nTo determine whether changing arginine-82 (R82) would affect the binding preference of ZRANB2-F2 from GGU to GAU, the point mutation R82Q in ZNF 2 of ZRANB2 was made and the ability of both the wild type (W) protein and the R82Q mutant to bind to AGGUAA and AGAUAA was assessed by fluorescence anisotropy binding assays as described previously in Example 1.", "units": {"binding signal": "fold lower than AGGUAA"}, "values": [
      {"sequence": "AGAUAA", "binding signal": "~4"}
    ]}
  ]
}
